# This is a sample that favours compounds with a hit; in the whole collection about 2.4% have one here.
# D2 PAM-1 = positively modulates the human D2 dopamine receptor allosterically. P14416. HEK293 T-REx D2, calcium flux, EC20 dopamine potentiation. potentiation, % at 10 µM. actives 0.34% (n = 340,000);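 active = potentiation over 3 SD above the plate norm, cut at about 30% in these data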; also: 0% is about no effect
# Target sequence (P14416 whole entry, looked up): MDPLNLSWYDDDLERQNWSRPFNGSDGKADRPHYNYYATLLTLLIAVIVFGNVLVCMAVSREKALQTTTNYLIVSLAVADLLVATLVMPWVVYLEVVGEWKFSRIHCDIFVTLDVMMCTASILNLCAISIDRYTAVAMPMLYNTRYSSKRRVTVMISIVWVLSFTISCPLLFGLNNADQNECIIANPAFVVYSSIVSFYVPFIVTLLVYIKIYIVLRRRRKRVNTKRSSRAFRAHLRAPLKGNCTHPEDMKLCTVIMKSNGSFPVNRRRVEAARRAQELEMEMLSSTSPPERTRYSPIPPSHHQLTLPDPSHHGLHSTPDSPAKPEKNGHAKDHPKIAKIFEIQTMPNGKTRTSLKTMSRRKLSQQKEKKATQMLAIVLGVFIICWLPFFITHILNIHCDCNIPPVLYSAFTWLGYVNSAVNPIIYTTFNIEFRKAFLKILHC
#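 Potentiation of an EC20 dopamine calcium response is measured in a force-coupled, tetracycline-inducible Hek293 Trex D2 line. Compound-only kinetic reads over 180 s flag agonists before dopamine addition.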
# D2 PAM-2 = positive allosteric modulators of human D2 dopamine receptor | actives 0.23% (n = 360,000) | DiscoveRx D2 beta-arrestin cells, luminescence, 90 min; 100% = 57 uM dopamine signal | potentiation, % (test concentration not listed) | P14416; in the data active = potentiation above about 50%; inconclusive = mostly about 30% to 49%
#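 PathHunter beta-arrestin assay in DiscoveRx D2 cells. Compounds were added with an EC20 of dopamine (50 nM final) for 90 min at 37 deg C. Luminescence was read 1 h after detection reagent, with 57 uM dopamine as the EC100 control.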
# D2 ag-1 = agonists of human D2 dopamine receptor (beta-arrestin); DiscoveRx PathHunter D2 beta-arrestin, luminescence, 90 min; 100% = 57 uM dopamine signal; activation, % (test concentration not listed); actives 0.084% (n = 360,000); AID 624465; in the data active = activation above about 40%; inconclusive = between about 15% and that limit
#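 DiscoveRx PathHunter D2 beta-arrestin cells (2,100/well) attached overnight, then compound-stimulated 90 min at 37 C in HBSS/10 mM HEPES/0.1% Tween-20 buffer; beta-galactosidase complementation read by luminescence after 1 h at ambient temperature. Dopamine 57 uM final (EC100) as control.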
# D2 antagonist = antagonizes the human D2 dopamine receptor; P14416; HEK293 TREx D2 cells, calcium flux, dopamine EC80; inhibition, % at 10 µM; actives 2% (n = 340,000); AID 485344; in the data active = inhibition above about 30%; inactive = below that, where a call was filed; also: 0% is about no effect
#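 Cells plated overnight at 30 C with tetracycline; no-wash calcium dye, 30–90 min RT; 10 s baseline; compound pinned; 180 s read; EC80 dopamine added; another 180 s read.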
# D2 ag-2 = activates the human D2 dopamine receptor; actives 0.53% (n = 340,000); activation, % at 2 µM; HEK293 T-REx D2 cells, calcium flux agonist mode; AID 485358; P14416;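 active = activation over 3 SD above normal in the single-dose calcium agonist read, cut at about 30% in these data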; also: 0% is about no effect
#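 HEK293 Trex D2 cells, tetracycline-induced, o/n 30 C 5% CO2; no-wash Ca dye, RT 30–90 min; 10-cycle baseline, 23 nl cpd added, kinetic Ca read 180 s; agonist hits = positive Ca response.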
# * = called active by the depositor; u = inconclusive; x = no result shown.
SMILES,D2 PAM-1,D2 PAM-2,D2 ag-1,D2 antagonist,D2 ag-2
Cc1cc(C)nc(SCC(=O)N2CCc3ccccc32)n1,x,-2,-2,x,x
CCCCn1c(=O)c2oc3ccccc3c2n(Cc2ccc(C)cc2)c1=O,-9,x,x,x,0
Cc1cc(C(=O)COC(=O)Cn2cnc3c2c(=O)n(C)c(=O)n3C)c(C)n1C,9,-9,-1,45*,0
Cc1cc(-c2ccc(C)c(S(=O)(=O)Nc3ccccn3)c2)on1,1,x,x,x,0
CCOC(=O)CSc1nnc(CNC(=O)c2cccc(C)c2)n1C,4,0,u,35*,0
CCc1nc(N2CCOCC2)c(C#N)c2c1COC(C)(C)C2,-1,-3,2,-14,-3
COc1ccc(C2=NN(C(C)=O)C(c3cn(-c4ccccc4)nc3-c3cccs3)C2)cc1 (stereo not given),25,x,x,x,0
COc1ccc(OC)c(NC(=O)CCCOc2cc(=O)n(C)c3ccccc23)c1,-3,x,x,x,-1
Nc1ncc(Br)cc1S(=O)(=O)NCCC(=O)NCc1ccc(F)cc1,-3,-14,1,-20,0
CCOc1ccc(Cl)cc1C1CC(=O)Nc2cc(OC)c(OC)c(OC)c21 (stereo not given),8,x,x,x,-1
CC(=O)N1CCN(C(=O)c2cc(S(=O)(=O)N3CCN(c4ccccc4)CC3)ccc2Cl)CC1,49*,u,-4,5,0
O=C(O)c1cccc(CN2C(=O)c3ccccc3C2=O)c1,2,-4,-3,-17,0
Cc1cc(C)c2c(=O)n3c(nc2c1)C(Cc1ccccc1)NC(=O)c1cccnc1-3 (stereo not given),x,-1,-12,x,x
CCOc1ccccc1NC(=O)Cn1c(=O)n(CCC(=O)NCc2ccc3c(c2)OCO3)c(=O)c2ccccc21,-3,x,x,x,x
Cc1ccc(CSc2nc(N)cc(=O)[nH]2)cc1,-9,-11,-2,30*,1
CC1CCN(CCCNC(=O)c2cn(C)c3ccc(S(=O)(=O)N(C)C4CCCCC4)cc3c2=O)CC1,11,x,x,x,-1
Oc1ccc(/C=N/N2CCOCC2)c(O)c1O,-3,54*,u,x,x
CCOC(=O)C1(CC2CCCCO2)CCN(C(=O)Nc2ccc(C(=O)OC)cc2)CC1 (stereo not given),-11,-5,-4,32*,0
ONC(=Nc1ccccc1)c1ccc(Cl)cc1,7,7,1,23,-1
O=C(NN1CCOCC1)c1ccccc1Br,33*,-2,-2,11,1
CCc1ccc2[nH]c(=O)c(C(c3nnnn3Cc3ccccc3)N3CCOCC3)cc2c1 (stereo not given),-6,1,1,36*,0
COC(=O)C1Cc2c([nH]c3ccccc23)C2(CCN(Cc3ccccc3)CC2)N1 (stereo not given),-32,-12,-5,75*,4
COc1ccc(S(=O)(=O)Nc2ccc3c(c2)n(C)c(=O)n3C)cc1F,0,-4,4,-3,-1
O=C(CN1C(=O)NC2(CCCCCC2)C1=O)Nc1ccc(Br)cc1Br,16,2,-1,37*,0
CC1(C)O[C@@H]2C[C@H]3[C@@H]4CCC5=CC(=O)CC[C@]5(C)[C@@]4(F)[C@@H](O)C[C@]3(C)[C@]2(C(=O)CCl)O1,12,8,1,x,x
SMILES,D2 PAM-1,D2 PAM-2,D2 ag-1,D2 antagonist,D2 ag-2
Cc1cccc(C(=O)O/N=C(/c2ccccc2)c2ccncc2)c1,12,63*,u,0,-2
CC1CCCC(NC(=O)c2ccc(COc3ccccc3)o2)C1C (stereo not given),11,-2,2,4,-1
Cn1c(C(=O)NCCN2CCc3ccccc3C2)cc2c(=O)n(C)c3ccccc3c21,-22,-6,5,48*,-2
CC(C)N(C(=O)/C=C/c1cccc([N+](=O)[O-])c1)C(C)C,19,-9,-1,24,1
O=C1C(Nc2ccccc2)=C(N2CCCCC2)C(=O)c2ccccc21,3,19,7,-18,0
Nc1nnc(SCC(=O)Nc2cc(C(F)(F)F)ccc2N2CCOCC2)s1,2,-9,-2,87*,0
Cc1nn(C(=O)c2cc3sccc3[nH]2)c(C)c1C,-3,-3,0,34*,0
O=C(CN1CCN(Cc2ccccc2)CC1)NC(=O)NC1CCCCC1,13,-20,-4,-4,0
COc1ccc(NC(=O)c2oc3ccccc3c2NC(=O)Cc2ccc(F)cc2)c(OC)c1,x,x,x,x,0
CCc1ccccc1NC(=O)NC1CCCCC1,x,-28,-2,x,x

# High-throughput results as filed in PubChem.
